Test results: PubChem BioAssay (EPA / NIEHS)
Results filed as inconclusive are left out. Calls of active or inactive are those of the source. Rule for the calls, unless noted: active = hit-call score of the fitted dose curve at least 0.9, where 1 is the maximum; inactive = score below 0.9.

Key:
[1] = ATG_PBREM_CIS: Attagene CIS-FACTORIAL HepG2 Assay for human Phenobarbital-responsive Enhancer Module (PBREM) (AID 2282955); details: HepG2 PBREM cis-reporter, Attagene multiplexed transcription; actives raise or lower the signal
How it was run: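 Multiplexed cis-reporter readout in human hepatoma HepG2 cells; PBREM-regulated transcript quantified after 24 h exposure by fluorescent RT-PCR fragment analysis. Signal changes up or down fitted relative to DMSO.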

[2] = biological target: Paired box protein Pax-6 (Homo sapiens) (UniProt P26367); assay: ATG_Pax6_CIS: Attagene CIS-FACTORIAL HepG2 Assay for human Paired Box 6 (PAX6) (AID 2282956); details: HepG2 CIS-FACTORIAL PAX6 reporter transcription, RNA readout; actives raise or lower the signal
Sequence of Paired box protein Pax-6 (Homo sapiens) (P26367 whole entry, looked up): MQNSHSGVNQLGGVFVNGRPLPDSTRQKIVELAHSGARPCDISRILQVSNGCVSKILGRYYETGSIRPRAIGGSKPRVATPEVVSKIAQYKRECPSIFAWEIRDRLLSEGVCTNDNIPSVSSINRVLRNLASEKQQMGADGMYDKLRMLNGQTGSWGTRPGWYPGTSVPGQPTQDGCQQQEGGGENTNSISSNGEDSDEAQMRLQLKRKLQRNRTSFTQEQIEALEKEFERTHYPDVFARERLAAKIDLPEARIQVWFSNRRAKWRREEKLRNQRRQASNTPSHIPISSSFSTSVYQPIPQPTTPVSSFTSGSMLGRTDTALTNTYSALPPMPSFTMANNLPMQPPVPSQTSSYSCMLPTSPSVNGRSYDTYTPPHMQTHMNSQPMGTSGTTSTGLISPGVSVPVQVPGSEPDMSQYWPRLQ
How it was run: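 After twenty-four hours of chemical exposure, transfected HepG2 cells are harvested for RNA. Cis-promoter reporter transcripts are amplified, fluorescently labelled and sized by capillary electrophoresis, with gain and loss of signal scored against DMSO.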

[3] = ATG_PXRE_CIS: Attagene CIS-FACTORIAL HepG2 Assay for human Pregnane X Receptor Element (PXRE) (AID 2282957); details: HepG2 Attagene CIS-FACTORIAL PXRE reporter, mRNA; actives raise or lower the signal
How it was run: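 HepG2 cells transiently transfected with cis-element-driven multiplexed reporter units; after 24 h chemical exposure, reporter mRNA measured by RT-PCR, 6-FAM labelling, HpaI digestion and capillary electrophoresis. Bidirectional fitting relative to DMSO.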

[4] = ATG_PPRE_CIS: Attagene CIS-FACTORIAL HepG2 Assay for human Peroxisome Proliferator-activated Response Element (PPRE) (AID 2282958); details: HepG2 PPRE cis-element reporter, Attagene transcription factor profiling; actives raise or lower the signal
How it was run: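 DMSO served as negative control and baseline for bidirectional curve fitting. Signal came from PPRE-regulated reporter mRNA in HepG2 cells, measured 24 h post-dosing by RT-PCR, 6-FAM primer extension and capillary electrophoresis.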

[5] = ATG_RORE_CIS: Attagene CIS-FACTORIAL HepG2 Assay for human RAR-related Orphan Receptor Element (RORE) (AID 2282959); details: HepG2 Attagene cis-factorial RORE reporter, mRNA; actives raise or lower the signal
How it was run: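 Transfect HepG2 with MRTUs; treat 24 h; extract RNA; RT with oligo(dT); PCR with reporter-specific primers; 6-FAM primer extension; HpaI digest 2 h at 37 C; capillary electrophoresis. Fit vs DMSO, bidirectional.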

[6] = ATG_Sox_CIS: Attagene CIS-FACTORIAL HepG2 Assay for human SRY-box transcription factor (SOX) (AID 2282960); details: HepG2 Attagene cis-factorial SOX reporter, mRNA; actives raise or lower the signal
How it was run: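 Fluorescence-labelled cDNA fragments from reporter transcripts, sized by CE, give the signal. Cells: HepG2, transiently transfected with cis-regulated reporter units. Exposure 24 h; DMSO negative control; bidirectional curve fitting.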

[7] = biological target: Transcription factor Sp1 (Homo sapiens) (UniProt P08047); assay: ATG_Sp1_CIS: Attagene CIS-FACTORIAL HepG2 Assay for human Specificity Protein 1 (Sp1) (AID 2282961); details: HepG2 Sp1 cis-reporter transcription, actives raise or lower the signal
Sequence of Transcription factor Sp1 (Homo sapiens) (P08047 whole entry, looked up): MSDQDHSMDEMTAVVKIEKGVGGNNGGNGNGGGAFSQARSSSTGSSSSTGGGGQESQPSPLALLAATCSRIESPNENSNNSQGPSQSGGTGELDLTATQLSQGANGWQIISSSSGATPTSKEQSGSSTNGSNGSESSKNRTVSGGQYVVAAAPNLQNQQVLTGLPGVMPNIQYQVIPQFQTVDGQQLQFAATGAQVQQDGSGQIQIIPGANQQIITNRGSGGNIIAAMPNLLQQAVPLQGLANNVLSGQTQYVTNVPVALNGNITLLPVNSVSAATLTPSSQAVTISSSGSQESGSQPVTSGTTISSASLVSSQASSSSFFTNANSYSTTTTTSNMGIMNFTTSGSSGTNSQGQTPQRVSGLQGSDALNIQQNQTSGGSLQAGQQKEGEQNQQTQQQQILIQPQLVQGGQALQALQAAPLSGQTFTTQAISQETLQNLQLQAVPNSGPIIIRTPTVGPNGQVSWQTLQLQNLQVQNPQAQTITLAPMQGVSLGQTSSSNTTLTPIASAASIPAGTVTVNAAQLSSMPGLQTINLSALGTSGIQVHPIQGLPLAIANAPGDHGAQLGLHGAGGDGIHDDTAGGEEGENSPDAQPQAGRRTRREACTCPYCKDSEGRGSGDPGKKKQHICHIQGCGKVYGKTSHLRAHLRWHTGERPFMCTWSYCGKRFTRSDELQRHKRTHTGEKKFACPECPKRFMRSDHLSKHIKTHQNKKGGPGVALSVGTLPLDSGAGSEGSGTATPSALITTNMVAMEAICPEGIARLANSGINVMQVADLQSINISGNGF
How it was run: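 Chemicals are dosed onto HepG2 cells transfected with multiple cis-promoter reporter constructs, and after 24 h reporter RNA is reverse-transcribed, PCR-amplified and resolved by capillary electrophoresis for fluorescence quantitation; activity is scored up or down against DMSO.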

[8] = ATG_SREBP_CIS: Attagene CIS-FACTORIAL HepG2 Assay for human Sterol Regulatory Element Binding (SREBP) (AID 2282962); details: HepG2 Attagene cis-factorial SREBP reporter, mRNA; actives raise or lower the signal
How it was run: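 Twenty-four hours after chemical dosing of transfected HepG2 cultures, reporter RNA was converted to cDNA, amplified, end-labelled with 6-FAM and resolved by capillary electrophoresis. Responses were fitted relative to DMSO.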

[9] = biological target: Signal transducer and activator of transcription 3 (Homo sapiens) (UniProt P40763); assay: ATG_STAT3_CIS: Attagene CIS-FACTORIAL HepG2 Assay for human Signal Transducer and Activator of Transcription 3 (STAT3) (AID 2282963); details: HepG2, Attagene cis-factorial STAT3 reporter transcription; actives raise or lower the signal
Sequence of Signal transducer and activator of transcription 3 (Homo sapiens) (P40763 whole entry, looked up): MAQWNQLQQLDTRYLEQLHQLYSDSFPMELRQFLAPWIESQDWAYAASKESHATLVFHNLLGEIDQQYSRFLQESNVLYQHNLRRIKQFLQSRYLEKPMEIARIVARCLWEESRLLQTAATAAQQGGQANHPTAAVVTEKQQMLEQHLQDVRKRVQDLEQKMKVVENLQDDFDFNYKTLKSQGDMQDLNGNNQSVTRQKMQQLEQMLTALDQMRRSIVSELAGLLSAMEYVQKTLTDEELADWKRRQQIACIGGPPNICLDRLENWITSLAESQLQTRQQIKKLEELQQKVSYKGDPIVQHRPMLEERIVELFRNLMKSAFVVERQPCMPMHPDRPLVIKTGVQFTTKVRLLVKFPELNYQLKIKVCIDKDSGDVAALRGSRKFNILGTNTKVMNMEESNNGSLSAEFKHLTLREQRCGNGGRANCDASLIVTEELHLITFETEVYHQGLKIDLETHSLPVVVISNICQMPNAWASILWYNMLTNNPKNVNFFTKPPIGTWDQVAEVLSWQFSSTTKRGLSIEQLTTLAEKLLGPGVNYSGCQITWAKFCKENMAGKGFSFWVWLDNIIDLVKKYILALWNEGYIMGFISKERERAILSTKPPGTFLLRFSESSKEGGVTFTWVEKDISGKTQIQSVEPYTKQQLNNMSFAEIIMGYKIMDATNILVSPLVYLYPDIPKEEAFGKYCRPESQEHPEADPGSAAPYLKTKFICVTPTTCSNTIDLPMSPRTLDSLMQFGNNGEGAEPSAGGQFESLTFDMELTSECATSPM
How it was run: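 HepG2 cells transiently transfected with multiple cis-element-driven reporter units report endogenous transcription factor activity. After 24 h compound exposure, reporter mRNA is measured by RT-PCR, 6-FAM labelling, HpaI digestion and capillary electrophoresis. Fitted bidirectionally versus DMSO.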

[10] = ATG_TCF_b_cat_CIS: Attagene CIS-FACTORIAL HepG2 Assay for human T-Cell-Factor with beta-catenin (TCF/b-cat) (AID 2282965); details: HepG2 TCF/beta-catenin cis-reporter transcription, actives raise or lower the signal
How it was run: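 Cells of the HepG2 line carry transiently transfected reporter units whose promoters respond to endogenous factors. Twenty-four hours post-dosing, reporter mRNA induction is measured by fluorescent RT-PCR and capillary electrophoresis, with DMSO as baseline.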

[11] = ATG_TAL_CIS: Attagene CIS-FACTORIAL HepG2 Assay for human TAL Basal Promoter (AID 2282966); details: HepG2 Attagene cis-factorial TAL promoter reporter; actives raise or lower the signal;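 note: background control endpoint measuring basal TAL promoter reporter mRNA not a specific factor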
How it was run: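 HepG2 cells transiently transfected with multiplexed cis-promoter reporter units, dosed 24 h. Reporter mRNA quantified by RT-PCR, 6-FAM labelling, HpaI digestion and capillary electrophoresis; TAL basal promoter serves as background control, fitted bidirectionally versus DMSO.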

[12] = ATG_TGFb_CIS: Attagene CIS-FACTORIAL HepG2 Assay for human Transforming Growth Factor (TGF) (AID 2282967); details: HepG2 Attagene CIS TGFb reporter, mRNA transcription; actives raise or lower the signal
How it was run: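 After a 24-hour incubation with compound, transfected HepG2 cells were lysed for RNA; reporter cDNA was amplified, fluorescently end-labeled and separated by CE. DMSO served as baseline for bidirectional fits.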

[13] = ATG_VDRE_CIS: Attagene CIS-FACTORIAL HepG2 Assay for human Vitamin D Receptor Element (VDRE) (AID 2282968); details: HepG2 VDRE cis-reporter transcription, actives raise or lower the signal
How it was run: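 Transiently transfected HepG2 cells carrying cis-regulated reporter transcription units were exposed for 24 h. Reporter mRNA was measured by RT-PCR with fluorescent labelling and capillary electrophoresis, and fitted in both directions against DMSO.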

[14] = biological target: Estrogen receptor (Homo sapiens) (UniProt P03372); assay: ATG_ERa_TRANS: Attagene TRANS-FACTORIAL HepG2 Assay for human Estrogen Receptor alpha (ERa) (AID 2282970; active = hit-call score of the fitted dose curve at least 0.9, where 1 is the maximum); details: HepG2 Attagene TRANS ERa GAL4 reporter, mRNA
Sequence of Estrogen receptor (Homo sapiens) (P03372 whole entry, looked up, the tested form may be a part): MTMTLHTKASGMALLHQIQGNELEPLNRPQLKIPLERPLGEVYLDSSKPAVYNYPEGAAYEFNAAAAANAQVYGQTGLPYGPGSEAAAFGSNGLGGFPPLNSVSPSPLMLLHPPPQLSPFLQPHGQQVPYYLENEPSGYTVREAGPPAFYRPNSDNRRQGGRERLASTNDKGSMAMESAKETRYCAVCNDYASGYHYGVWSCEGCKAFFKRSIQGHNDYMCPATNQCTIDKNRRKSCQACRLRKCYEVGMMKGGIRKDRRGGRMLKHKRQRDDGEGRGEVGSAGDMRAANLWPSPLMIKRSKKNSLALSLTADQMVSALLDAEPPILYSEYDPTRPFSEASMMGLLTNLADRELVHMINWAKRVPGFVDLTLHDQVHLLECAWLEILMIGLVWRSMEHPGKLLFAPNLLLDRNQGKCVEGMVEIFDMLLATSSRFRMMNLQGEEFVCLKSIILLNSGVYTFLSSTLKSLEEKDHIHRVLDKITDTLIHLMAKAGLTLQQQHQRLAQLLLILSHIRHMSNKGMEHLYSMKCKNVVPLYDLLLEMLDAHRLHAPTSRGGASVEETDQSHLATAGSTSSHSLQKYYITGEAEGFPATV
How it was run: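 HepG2 cells transiently transfected with multiplexed GAL4-UAS reporter units read out chimeric NR-Gal4 activity. After 24 h compound exposure, reporter mRNA was quantified by RT-PCR, 6-FAM labeling, HpaI digestion and capillary electrophoresis, relative to DMSO.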

[15] = ATG_GAL4_TRANS: Attagene TRANS-FACTORIAL HepG2 Assay for GAL4 (Internal Marker) (AID 2282976; active = hit-call score of the fitted dose curve at least 0.9, where 1 is the maximum); details: HepG2 Attagene TRANS GAL4 internal marker reporter
How it was run: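 Background-control readout: GAL4-UAS reporter transcript in transiently transfected HepG2 cells after 24 h compound exposure. Measured by RT-PCR, 6-FAM primer extension, HpaI digest and capillary electrophoresis; gain-of-signal fit versus DMSO.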

[16] = ATG_TA_CIS: Attagene CIS-FACTORIAL HepG2 Assay for human TA Basal Promoter (AID 2282964); details: HepG2 Attagene CIS-factorial TA basal promoter reporter; actives raise or lower the signal
How it was run: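 Transient MRTU transfection of HepG2 preceded 24 h compound exposure. Reporter mRNA levels were then read by RT-PCR with capillary electrophoresis, and this background-control endpoint was fitted bidirectionally to DMSO.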

[17] = biological target: Steroid hormone receptor ERR1 (Homo sapiens) (UniProt P11474); assay: ATG_ERRa_TRANS: Attagene TRANS-FACTORIAL HepG2 Assay for human Estrogen-Related Receptor alpha (ERRa) (AID 2282971; active = hit-call score of the fitted dose curve at least 0.9, where 1 is the maximum); details: HepG2 Attagene TRANS reporter, ERRa transactivation
Sequence of Steroid hormone receptor ERR1 (Homo sapiens) (P11474 whole entry, looked up, the tested form may be a part): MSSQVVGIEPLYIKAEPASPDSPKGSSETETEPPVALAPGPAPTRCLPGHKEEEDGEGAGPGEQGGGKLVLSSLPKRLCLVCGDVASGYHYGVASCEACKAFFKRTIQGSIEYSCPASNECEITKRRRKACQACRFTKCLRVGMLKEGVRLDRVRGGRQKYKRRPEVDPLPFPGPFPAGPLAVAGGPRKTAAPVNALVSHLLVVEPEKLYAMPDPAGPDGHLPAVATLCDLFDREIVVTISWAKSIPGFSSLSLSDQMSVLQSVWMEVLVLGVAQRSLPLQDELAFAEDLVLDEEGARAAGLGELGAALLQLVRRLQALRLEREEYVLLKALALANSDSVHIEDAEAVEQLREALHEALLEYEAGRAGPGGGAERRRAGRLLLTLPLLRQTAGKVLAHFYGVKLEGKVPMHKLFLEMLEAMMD
How it was run: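 HepG2 cells transiently transfected with GAL4-UAS reporter units and chimeric NR-Gal4 constructs; after 24 hour compound incubation, reporter mRNA quantified by RT-PCR, fluorescent labelling and capillary electrophoresis, gain of signal versus DMSO.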

[18] = biological target: X-box-binding protein 1 (Homo sapiens) (UniProt P17861); assay: ATG_Xbp1_CIS: Attagene CIS-FACTORIAL HepG2 Assay for human X-box Binding Protein 1 (XBP1) (AID 2282972); details: HepG2 XBP1 cis-element reporter, Attagene multiplex; actives raise or lower the signal
Sequence of X-box-binding protein 1 (Homo sapiens) (P17861 whole entry, looked up): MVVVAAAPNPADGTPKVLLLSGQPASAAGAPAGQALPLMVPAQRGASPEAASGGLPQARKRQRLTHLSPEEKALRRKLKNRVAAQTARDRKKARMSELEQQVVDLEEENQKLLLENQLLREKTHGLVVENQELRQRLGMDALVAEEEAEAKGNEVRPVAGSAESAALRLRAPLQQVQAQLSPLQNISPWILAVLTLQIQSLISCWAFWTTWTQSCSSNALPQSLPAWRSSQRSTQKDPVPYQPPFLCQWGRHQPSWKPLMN
How it was run: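 After a 24-hour chemical exposure of HepG2 cells carrying cis-regulated reporters, reporter mRNA levels are assessed. Quantification uses RT-PCR, 6-FAM labelling and capillary electrophoresis. Gain- or loss-of-signal is fitted against DMSO.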

[19] = biological target: Nuclear receptor subfamily 1 group I member 3 (Homo sapiens) (UniProt Q14994); assay: ATG_CAR_TRANS: Attagene TRANS-FACTORIAL HepG2 Assay for human Constitutive Androstane Receptor (CAR) (AID 2282969; active = hit-call score of the fitted dose curve at least 0.9, where 1 is the maximum;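 note: activators raise reporter mRNA above DMSO so AC50 marks induction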); details: HepG2 Attagene TRANS-FACTORIAL CAR reporter
Sequence of Nuclear receptor subfamily 1 group I member 3 (Homo sapiens) (Q14994 whole entry, looked up, the tested form may be a part): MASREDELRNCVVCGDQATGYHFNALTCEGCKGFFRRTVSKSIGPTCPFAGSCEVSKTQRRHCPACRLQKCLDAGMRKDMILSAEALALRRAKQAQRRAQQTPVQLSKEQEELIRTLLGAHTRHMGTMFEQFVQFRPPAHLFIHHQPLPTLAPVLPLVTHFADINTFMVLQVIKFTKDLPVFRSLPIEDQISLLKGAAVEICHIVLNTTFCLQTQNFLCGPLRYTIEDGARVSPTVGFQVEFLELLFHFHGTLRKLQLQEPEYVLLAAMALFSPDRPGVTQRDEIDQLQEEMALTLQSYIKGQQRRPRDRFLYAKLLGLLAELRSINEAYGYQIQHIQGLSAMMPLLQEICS
How it was run: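 HepG2 cells transiently transfected with GAL4-UAS reporter units; TRANS format reads activity of exogenous chimeric NR-Gal4 protein. After 24 h dosing, reporter mRNA quantified by RT-PCR, 6-FAM labelling and capillary electrophoresis; gain of signal fitted against DMSO.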

[20] = ATG_M_19_TRANS: Attagene TRANS-FACTORIAL HepG2 Assay for M19 Transcription Factor (Internal Marker) (AID 2282974; active = hit-call score of the fitted dose curve at least 0.9, where 1 is the maximum); details: HepG2 Attagene TRANS-FACTORIAL M19 internal marker reporter
How it was run: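 Multiplexed TRANS format: HepG2 liver cells bearing transient GAL4-UAS reporter units, chemical treatment 24 h, reporter transcripts quantified by RT-PCR plus capillary electrophoresis. DMSO defines baseline.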

Measured: AC50

CC(C)=CC(=O)O
active: [3] 99.5 µM | [14] 49.1 µM
not listed: [16] | [17] | [18] | [19] | [20]
inactive: all other assays above

CN(C)c1ccc(C=O)cc1
not listed: [7] | [19] | [20]
inactive: all other assays above

CC(=O)Nc1cc(S(=O)(=O)O)cc2cc(S(=O)(=O)O)c(N=Nc3ccccc3)c(O)c12
not listed: [14] | [16] | [17] | [18] | [20]
inactive: all other assays above

Cc1cc(N)n(-c2ccccc2)n1
active: [3] 39.5 µM
not listed: [12] | [14] | [15] | [20]
inactive: all other assays above

C=CCCCCCCCCC(=O)OCC
active: [12] 332 nM
not listed: [7] | [19] | [20]
inactive: all other assays above

CC(=O)c1cccnc1
not listed: [14] | [15] | [17] | [18] | [19]
inactive: all other assays above

COc1cc(OC)c2ccc(=O)oc2c1
not listed: [13] | [14] | [17] | [18] | [19] | [20]
inactive: all other assays above
